Assay results taken from PubChem BioAssay (NCATS).
Values joined by “and” are separate entries in the source; they are usually repeats but may differ in a detail not shown here. Equal values may be shown once. Results filed as inconclusive are left out. Active and inactive are the calls of the source. Unless noted, the call rests on the fitted dose curve.

Legend:
[1] = target: Glucocorticoid receptor (Homo sapiens) (UniProt P04150); assay: qHTS assay for small molecule agonists of glucocorticoid receptor signaling (AID 588532; active means well fitted curve in the direction sought with a large enough effect in the signal ratio, with a control signal flat; the % refers to the signal ratio;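 further: 100% = dexamethasone at 0.1 µM and 0% = DMSO only wells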); settings: HeLa MMTV-bla, beta-lactamase ratio, agonist, 18 h; active compounds read high; percent of dexamethasone control, DMSO zero
Procedure, shortened: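 MMTV-bla HeLa beta-lactamase reporter cells in 1% charcoal/dextran FBS medium, compounds up to 92 uM for 18 h at 37 C, CCF4 readout; normalized to 0.1 uM dexamethasone (100%), EC50 and efficacy from Hill fits.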

[2] = target: Peroxisome proliferator-activated receptor gamma (Homo sapiens) (UniProt P37231); assay: qHTS assay for small molecule antagonists of peroxisome proliferator-activated receptor gamma signaling (AID 588537; active means well fitted inhibition curve with a large enough effect in the signal ratio, with a control signal flat, not every such curve was filed as active; the % refers to the signal ratio;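 further: reporter cells co-stimulated with 50 nM rosiglitazone agonist during compound treatment; % of control where 0% means no effect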)
Procedure, shortened: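 Fluorescence at 460 and 530 nm (405 nm excitation) reported beta-lactamase cleavage of CCF4 after 2 h room-temperature loading. HEK293 reporter cells in 1% charcoal/dextran-treated FBS had received compound and rosiglitazone for 16 h.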

[3] = target: Vitamin D3 receptor (Homo sapiens) (UniProt P11473); assay: qHTS assay for small molecule antagonists of vitamin D receptor signaling (AID 588541);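 further: receptor activated by calcitriol during compound treatment; series mostly up to about 77 µM; on the % scale 0 is the no-effect control and ±100 the full control effect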
Procedure, shortened: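 VDR-UAS-bla HEK293T cells in 2% charcoal-stripped FBS were stimulated with 1-alpha,25-dihydroxyvitamin D3 (3 nM final) plus compound for 16 h at 37 C. The beta-lactamase CCF4 readout was normalized to 50 nM agonist and DMSO, and Hill fits gave IC50.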

[4] = target: Vitamin D3 receptor (Homo sapiens) (UniProt P11473); assay: qHTS assay for small molecule agonists of vitamin D receptor signaling (AID 588543);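 further: 0% = DMSO basal and 100% = reference agonist control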
Procedure, shortened: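 Reporter cells (HEK293T, VDR-UAS-bla) were seeded in medium with 2% charcoal-stripped serum and incubated 5 h, then compounds in concentration series were added for 16 h at 37 °C. Stimulation was scaled between DMSO basal and 50 nM 1α,25-dihydroxyvitamin D3.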

[5] = target: Thyroid hormone receptor beta (Homo sapiens) (UniProt P10828); assay: qHTS assay for small molecule antagonists of thyroid hormone receptor beta signaling (AID 588547; active means well fitted inhibition curve with a large enough effect in the signal ratio, with a control signal flat, not every such curve was filed as active; the % refers to the signal ratio;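 further: cells stimulated with 0.4 nM T3 agonist during compound exposure; series mostly up to about 77 µM; on the % scale 0 is the no-effect control and ±100 the full control effect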); settings: TR-UAS-bla HEK293, beta-lactamase ratio, antagonist mode, 18 h
Procedure, shortened: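 TR-UAS-bla GripTite HEK293 cells in 2% charcoal/dextran FBS medium; compounds 0.59 nM to 92 uM with T3 at 0.4nM final, 18 h at 37 C. Beta-lactamase read by CCF4 fluorescence (460/530 nm); Hill fits gave IC50 and efficacy.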

[6] = qHTS assay for small molecule agonists of the antioxidant response element (ARE) signaling pathway (AID 651741; active means well fitted activation curve with a large enough effect in the signal ratio; the % refers to the signal ratio; further: potency means the concentration at half of the fitted maximal effect; on activation: % of control where 0% means no effect)
Procedure, shortened: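 Stably integrated ARE-beta-lactamase reporter HepG2 cells; 16 h compound incubation, 37 C; LiveBLAzer FRET substrate 2 h at room temperature; fluorescence intensity.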

[7] = qHTS assay for small molecule activators of the p53 signaling pathway (AID 651743; active means well fitted activation curve with a large enough effect in the signal ratio, not every such curve was filed as active; the % refers to the signal ratio; further: series mostly up to about 92 µM; % of control where 0% means no effect); settings: HCT-116 p53RE-bla, beta-lactamase FRET ratio, 16 h; activation: active compounds read high
Procedure, shortened: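 Following 16 hours of compound exposure at 37 C, HCT-116 cells bearing the p53RE-bla reporter were loaded with LiveBLAzer B/G FRET substrate for 2 hours at room temperature and fluorescence intensity was recorded.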

Chain of Vitamin D3 receptor (Homo sapiens) (P11473 whole entry, looked up): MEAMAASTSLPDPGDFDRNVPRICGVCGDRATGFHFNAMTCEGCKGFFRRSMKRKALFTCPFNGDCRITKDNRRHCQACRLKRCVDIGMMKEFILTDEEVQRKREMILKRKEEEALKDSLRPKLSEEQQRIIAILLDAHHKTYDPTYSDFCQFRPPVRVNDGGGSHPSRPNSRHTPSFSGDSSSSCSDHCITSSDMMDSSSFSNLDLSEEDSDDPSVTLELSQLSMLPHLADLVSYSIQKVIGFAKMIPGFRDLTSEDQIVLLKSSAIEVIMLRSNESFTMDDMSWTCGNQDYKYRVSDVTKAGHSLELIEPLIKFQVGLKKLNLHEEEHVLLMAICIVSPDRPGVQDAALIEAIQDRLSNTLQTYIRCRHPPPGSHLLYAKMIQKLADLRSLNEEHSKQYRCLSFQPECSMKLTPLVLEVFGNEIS
Chain of Thyroid hormone receptor beta (Homo sapiens) (P10828 whole entry, looked up): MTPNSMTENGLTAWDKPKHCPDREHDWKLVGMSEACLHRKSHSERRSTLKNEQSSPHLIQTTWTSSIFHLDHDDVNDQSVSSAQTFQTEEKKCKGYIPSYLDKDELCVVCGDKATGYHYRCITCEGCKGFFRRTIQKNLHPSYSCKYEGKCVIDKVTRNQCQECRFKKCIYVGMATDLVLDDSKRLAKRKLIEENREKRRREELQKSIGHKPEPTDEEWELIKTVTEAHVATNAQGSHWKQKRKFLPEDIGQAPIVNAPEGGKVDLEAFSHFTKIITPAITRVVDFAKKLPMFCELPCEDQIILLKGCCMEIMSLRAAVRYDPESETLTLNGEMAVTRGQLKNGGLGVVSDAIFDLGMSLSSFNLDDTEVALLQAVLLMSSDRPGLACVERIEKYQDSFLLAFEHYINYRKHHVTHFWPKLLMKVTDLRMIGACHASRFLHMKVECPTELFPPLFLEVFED
Chain of Glucocorticoid receptor (Homo sapiens) (P04150 whole entry, looked up): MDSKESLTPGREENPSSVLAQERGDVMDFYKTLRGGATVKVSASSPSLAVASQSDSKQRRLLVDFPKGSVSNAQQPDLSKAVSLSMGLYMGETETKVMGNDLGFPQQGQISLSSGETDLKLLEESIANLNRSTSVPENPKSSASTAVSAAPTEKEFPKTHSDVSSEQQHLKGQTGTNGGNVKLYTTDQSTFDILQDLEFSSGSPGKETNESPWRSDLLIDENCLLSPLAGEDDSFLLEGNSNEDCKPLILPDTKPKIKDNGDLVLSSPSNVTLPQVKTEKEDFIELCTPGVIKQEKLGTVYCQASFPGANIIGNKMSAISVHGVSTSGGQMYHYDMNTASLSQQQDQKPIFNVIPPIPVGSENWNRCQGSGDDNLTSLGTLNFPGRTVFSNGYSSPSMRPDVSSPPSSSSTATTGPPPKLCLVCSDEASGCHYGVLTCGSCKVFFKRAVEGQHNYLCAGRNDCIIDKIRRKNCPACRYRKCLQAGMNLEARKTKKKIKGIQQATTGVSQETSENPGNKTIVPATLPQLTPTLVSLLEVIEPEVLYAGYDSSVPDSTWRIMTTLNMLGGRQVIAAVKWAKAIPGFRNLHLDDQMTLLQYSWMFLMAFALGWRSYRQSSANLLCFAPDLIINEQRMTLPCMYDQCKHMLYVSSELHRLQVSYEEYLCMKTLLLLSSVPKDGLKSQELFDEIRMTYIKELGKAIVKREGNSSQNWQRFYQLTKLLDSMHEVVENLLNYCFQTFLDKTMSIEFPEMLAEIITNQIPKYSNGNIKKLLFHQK
Chain of Peroxisome proliferator-activated receptor gamma (Homo sapiens) (P37231 whole entry, looked up): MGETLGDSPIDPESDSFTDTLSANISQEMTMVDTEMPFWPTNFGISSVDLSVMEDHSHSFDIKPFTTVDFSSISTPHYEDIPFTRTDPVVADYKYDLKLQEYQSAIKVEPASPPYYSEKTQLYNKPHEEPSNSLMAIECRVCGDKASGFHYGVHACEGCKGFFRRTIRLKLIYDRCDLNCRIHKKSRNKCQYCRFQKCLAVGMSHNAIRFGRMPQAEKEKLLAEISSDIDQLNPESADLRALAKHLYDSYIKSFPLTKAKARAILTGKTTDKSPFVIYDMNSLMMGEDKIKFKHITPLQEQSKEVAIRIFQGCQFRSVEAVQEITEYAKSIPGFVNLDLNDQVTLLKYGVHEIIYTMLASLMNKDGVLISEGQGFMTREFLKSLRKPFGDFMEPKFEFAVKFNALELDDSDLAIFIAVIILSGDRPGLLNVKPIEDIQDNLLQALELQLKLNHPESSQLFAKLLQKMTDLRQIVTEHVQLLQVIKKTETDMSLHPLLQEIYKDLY

c1ccc(OCCOc2ccccc2)cc1
inactive: activation [1] -7.01% | Potency [2] | Potency [3] | outcome [4] | activity change % (negative = inhibition) [5] 5.59% | Potency [6]

CC1(C)C(=O)N(Cl)C(=O)N1Cl
inactive: Potency [2] | Potency [3] | outcome [4] | activity change % (negative = inhibition) [5] -0.904% | Potency [6] | activation [7] -0.829%

O=C(OCCOCCOC(=O)c1ccccc1)c1ccccc1
inactive: activation [1] -2.84% | Potency [2] | Potency [3] | outcome [4] | activity change % (negative = inhibition) [5] 0.94% | activation [7] 0.877%

Nc1nc(N)nc(-c2ccccc2)n1
inactive: activation [1] -8.55% | activity change % (negative = inhibition) [5] 13.3% | Potency [6]

CC(=O)OC(C)(C)C1CC=C(C)CC1 (centres undefined)
inactive: Potency [2] | Potency [3] | outcome [4] | activity change % (negative = inhibition) [5] -6.17% | Potency [6] | activation [7] -1.29%

O=S(=O)(O)c1ccc(N=Nc2c(O)ccc3cc(S(=O)(=O)O)ccc23)cc1
inactive: Potency [3] | outcome [4] | activity change % (negative = inhibition) [5] -13.9% | Potency [6]

Fc1ccc(Br)cc1
inactive: activation [1] 9.16% | Potency [2] | Potency [3] | outcome [4] | activation [7] -1.54%

C/C(=C\C(C)CC(C)CC(C)C)C1CC(=O)OC1=O (centres undefined)
inactive: activation [1] -4.02% | Potency [3] | outcome [4] | activity change % (negative = inhibition) [5] 0.311% | activation [7] -3.07%

O=[N+]([O-])C(CO)(CO)CO
inactive: Potency [2] | Potency [3] | outcome [4] | activation [7] 7.94%

C[N+](C)(C)CC(O)CCl (centres undefined)
inactive: activation [1] -7.46% | Potency [3] | outcome [4] | activity change % (negative = inhibition) [5] -6.17% | activation [7] 0.454%

C=CC(=O)NC(C)(C)CS(=O)(=O)O
inactive: Potency [3] | outcome [4] | activity change % (negative = inhibition) [5] 13.1% and 23.4% | activation [7] 2.63% and -4%

CC(C)OB(OC(C)C)OC(C)C
inactive: Potency [2] | Potency [3] | outcome [4] | Potency [6] | activation [7] 0.574%

CCCCCCCCCCCO
inactive: Potency [3] | outcome [4] | activity change % (negative = inhibition) [5] 9.58%

O=[N+]([O-])c1ccc2c(c1)Cc1ccccc1-2
inactive: activation [1] -0.149% | activity change % (negative = inhibition) [5] -0.921%

CCCCCCCCCCCCCO
active: Potency [6] 48.6 µM
inactive: activation [1] 0.908% | Potency [3] | activation [7] -3%

OC1CCCCCCCCCCC1
inactive: activation [1] -19.4% | Potency [2] | Potency [6] | activation [7] 4.17%

CCCCOCCOCCOC(C)=O
inactive: activation [1] -1.04% | Potency [3] | outcome [4] | activity change % (negative = inhibition) [5] -10.2% | activation [7] -0.502%

CN(C)C(=O)Nc1ccccc1
inactive: Potency [2] | Potency [3] | outcome [4] | activity change % (negative = inhibition) [5] -24.6%

Cc1ccc(S(=O)(=O)N=C=O)cc1
inactive: activation [1] 20.2% | Potency [2] | Potency [3] | activity change % (negative = inhibition) [5] 8.97% | activation [7] -3.48%

CCCC/C=C/CCCCO
inactive: Potency [2] | outcome [4] | activity change % (negative = inhibition) [5] 0.772% | Potency [6]

CC(C)OC(=O)c1ccccc1C(=O)OC(C)C
inactive: activation [1] -6.71% | Potency [2] | outcome [4]

O=C(OCC1CCC2OC2C1)C1CCC2OC2C1 (centres undefined)
inactive: activation [1] -15% | activity change % (negative = inhibition) [5] 1.74% | activation [7] 2.61%

CC1=CC2C3CC(C=C3C)C2C1 (centres undefined)
inactive: activation [1] 1.22% | Potency [2] | outcome [4] | Potency [6]

COC(=O)c1ccccc1C(=O)O
inactive: activation [1] -3.15% | Potency [2] | Potency [3] | outcome [4] | activity change % (negative = inhibition) [5] -12.2% | activation [7] -3.42%

CCOC(=O)CC(O)(CC(=O)OCC)C(=O)OCC
inactive: Potency [3] | outcome [4] | activity change % (negative = inhibition) [5] 13% | Potency [6] | activation [7] -0.036%

c1ccc(-c2ccc(-c3ccccc3)cc2)cc1
inactive: activation [1] -0.857% | Potency [2] | Potency [3] | outcome [4] | activity change % (negative = inhibition) [5] 2.31%

Cc1cc(C)c(N)c(Cl)c1
inactive: activation [1] 5.1% | Potency [2] | Potency [3] | activity change % (negative = inhibition) [5] -1.82% | activation [7] -7.91%

C[Si]1(C)O[Si](C)(C)O[Si](C)(C)O[Si](C)(C)O[Si](C)(C)O1
inactive: activation [1] 5.87% | Potency [2] | outcome [4] | Potency [6] | activation [7] 1.25%

CC1(C)CC(N)CC(C)(CN)C1 (centres undefined)
inactive: activation [1] 10.3% | activation [7] -1.29%

CC/C=C\CCOC(=O)c1ccccc1O
inactive: activation [1] -3.47% | Potency [2] | outcome [4] | activity change % (negative = inhibition) [5] 0.0454% | Potency [6] | activation [7] -5.63%

CCC(C)(C)C1CCC(O)CC1 (centres undefined)
inactive: Potency [2] | Potency [3] | activity change % (negative = inhibition) [5] -5.82% | Potency [6] | activation [7] 1.97%

O=C(Cl)c1cc(Cl)cc(Cl)c1
inactive: activation [1] -2.63% | Potency [2] | Potency [3] | outcome [4] | activity change % (negative = inhibition) [5] -10.7% | activation [7] -0.691%

CC(C)(C)C1CCC(O)CC1 (centres undefined)
inactive: activation [1] -9.45% | Potency [2] | activity change % (negative = inhibition) [5] -2.02% | Potency [6] | activation [7] -3.97%

CCCCCCCC(=O)OC
inactive: Potency [2] | Potency [3] | outcome [4] | activity change % (negative = inhibition) [5] 13.2% | Potency [6] | activation [7] 3.63%

CC(C)CCCCCOC(=O)CS
inactive: activation [1] 5.28% | Potency [2] | activity change % (negative = inhibition) [5] -8.58% | Potency [6]

CCCCCCCCCCCCCCC(=O)OC
inactive: activation [1] -1.65% | Potency [3] | outcome [4] | Potency [6]
